Reference: PubChem BioAssay (Tox21)
Values joined by “and” are separate entries in the source; they are usually repeats but may differ in a detail not shown here. Identical values can stand only once. Results filed as inconclusive are left out. Unmarked numbers belong to inactive results. Active and inactive are the calls of the source. The call rests on the fitted dose curve; in most records, active means well fitted cell-killing curve with a large enough effect in the repeat runs; inconclusive means weak or mixed curves, or effect the other way; inactive means flat fitted curve, though single readings scatter.

Assay: qHTS assay to identify small molecule agonists of the androgen receptor (AR) signaling pathway in the presence of an antagonist - cell viability counter screen (AID 1259379); further: nearly all actives have a fitted effect of over 25% in size;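 on activity change, negative = cytotoxicity: MDA-kb2 human breast cancer cells carrying an MMTV luciferase reporter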
Conditions: MDA-kb2 viability, CellTiter-Fluor, 16 h; series mostly up to 92.4 µM; activity change, negative = cytotoxicity: at the top concentration
Procedure, shortened: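 Viability counter screen: CellTiter-Fluor fluorescence, measured in the same wells as the luciferase read-out. MDA-kb2 cells, 3,000/well, with nilutamide at 3.0uM final and compounds at 15 concentrations, 16 hr at 37C, 0% CO2.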
On the % scale 0 is the no-effect control and ±100 the full control effect; potency means the concentration at half of the fitted maximal effect.

Row | Compound | activity change, negative = cytotoxicity | Potency
1 | C[C@@H](Oc1ccc(Cl)cc1Cl)C(=O)O | 1.63% | –
2 | CN(C)[C@@H]1C(=O)C(C(N)=O)=C(O)[C@@]2(O)C(=O)C3=C(O)c4c(O)ccc(Cl)c4[C@@](C)(O)[C@H]3C[C@@H]12 | -1.99% | –
3 | CCOC(=O)OC1=C(c2cc(C)ccc2C)C(=O)NC12CCC(OC)CC2 (centres undefined) | -1.16% | –
4 | Oc1ccc(I)cc1 | 1.17% | –
5 | O=c1ssc(Cl)c1Cl | – | 68.6 µM (active)
6 | Oc1ccccc1Br | 0.222% | –
7 | C=CC(=O)OCCCCOC(=O)C=C | – | 54.5 µM (active)
8 | N#C/C=C/C#N | -12.4% | –
9 | CCOP(=O)(NC(C)C)Oc1ccc(SC)c(C)c1 (centres undefined) | -2.21% | –
10 | [Cd+2].[Cl-].[Cl-] | – | inactive
11 | S=C(SSC(=S)N1CCCCC1)N1CCCCC1 | -8.68% [at 42.5 µM] | –
12 | CC[C@H](C)[C@H]1O[C@]2(C=C[C@@H]1C)C[C@@H]1C[C@@H](C/C=C(\C)[C@@H](O[C@H]3C[C@H](OC)[C@@H](O[C@H]4C[C@H](OC)[C@@H](O)[C@H](C)O4)[C@H](C)O3)[C@@H](C)/C=C/C=C3\CO[C@@H]4[C@H](O)C(C)=C[C@@H](C(=O)O1)[C@]34O)O2 | – | 36.1 µM (active)
13 | CCCCOCN(C(=O)CCl)c1c(CC)cccc1CC | -4.55% | –
14 | CC(C)C(=O)Cl | -0.687% | –
15 | O=C(CCl)C(Cl)Cl | – | 27.6 µM (active)
16 | O=C(O)COc1nc(Cl)c(Cl)cc1Cl | 6.9% | –
17 | O=C(O)c1cc[c]([Hg][Cl])cc1 | -7.91% | –
18 | O=c1oc2ccccc2c(O)c1Cc1c(O)c2ccccc2oc1=O | 1.79% [at 42.5 µM] | –

Row | Compound | activity change, negative = cytotoxicity | Potency
19 | CC(C)(C)c1ccc(CSc2cnn(C(C)(C)C)c(=O)c2Cl)cc1 | – | 0.0433 µM (active)
20 | Clc1ccc(Oc2ccccc2)cc1 | -7.17% | –
21 | CCCCCCCCCCCCCCCC[n+]1ccccc1 | – | 25.5 µM (active) [middle of 4 runs]
22 | CCCN(CCC)c1c([N+](=O)[O-])cc(S(N)(=O)=O)cc1[N+](=O)[O-] | – | 51.8 µM (active)
23 | c1cc[c]([Sb]([c]2ccccc2)[c]2ccccc2)cc1 | -1.49% | –
24 | ClC(Cl)=C(c1ccc(Cl)cc1)c1ccc(Cl)cc1 | – | inactive
25 | Nc1ccccc1C(=O)Oc1ccc2ccccc2c1 | -3.69% | –
26 | O=C1c2ccccc2C(=O)C1C(=O)C(c1ccccc1)c1ccc(Cl)cc1 (centres undefined) | – | 27.3 µM (active)
27 | CN(C)c1ccc(N=Nc2ccccc2)cc1 | – | 48.6 µM (active)
28 | O=C(O)C1C2CCC(O2)C1C(=O)O (centres undefined) | – | inactive
29 | O=[N+]([O-])c1ccc2ccc3cccc4ccc1c2c34 | – | 48.5 µM (active)
30 | CCS(=O)(=O)c1cccnc1S(=O)(=O)NC(=O)Nc1nc(OC)cc(OC)n1 | 3.36% | –
31 | Oc1ccc(C2(c3ccc(O)cc3)CCCCC2)cc1 | -10.8% | –
32 | CCOCCOC(C)=O | -0.224% | –
33 | CCCCCCCCCCCCBr | -1.86% | –
34 | CCCCCCCCCCCCCC[P+](CCCCCC)(CCCCCC)CCCCCC (tested in a mixture with another compound) | – | 8.63 µM (active)
35 | C=CCC1=C(C)C(OC(=O)C2C(C=C(C)C)C2(C)C)CC1=O (centres undefined) | – | 61.1 µM (active)
36 | CCC[CH2][Sn]([CH2]CCC)([CH2]CCC)[O]C(=O)c1ccccc1 | – | 1.72 µM (active)

Assay: qHTS assay to identify small molecule agonists of the estrogen receptor beta (ER-beta) signaling pathway - cell viability counter screen (AID 1259380); further: nearly all actives have a fitted effect of over 30% in size
Conditions: ER-beta-bla HEK293T viability, CellTiter-Glo luminescence, 16 h; series mostly up to 92.4 µM; activity change, negative = cytotoxicity: at the top concentration
Procedure, shortened: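 Luminescence read-out (CellTiter-Glo, 30 min, room temp) taken in the same wells as the beta-lactamase reporter assay; ER-beta-UAS-bla HEK293T cells exposed to DMSO-dissolved compounds for 16 hr at 37C in 2% charcoal-stripped FBS medium.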

Row | Compound | activity change, negative = cytotoxicity | Potency
37 | C[C@@H](Oc1ccc(Cl)cc1Cl)C(=O)O | 4.67% | –
38 | Oc1ccc(I)cc1 | -1.22% | –
39 | Oc1ccccc1Br | -0.0853% | –
40 | C=CC(=O)OCCCCOC(=O)C=C | -6.38% | –
41 | COP(N)(=S)OC | 1.79% | –
42 | N#C/C=C/C#N | -7.46% | –
43 | [Cd+2].[Cl-].[Cl-] | – | 69.1 µM (active) and 68.6 µM (active)
44 | S=C(SSC(=S)N1CCCCC1)N1CCCCC1 | – | 0.188 µM (active)
45 | CC[C@H](C)[C@H]1O[C@]2(C=C[C@@H]1C)C[C@@H]1C[C@@H](C/C=C(\C)[C@@H](O[C@H]3C[C@H](OC)[C@@H](O[C@H]4C[C@H](OC)[C@@H](O)[C@H](C)O4)[C@H](C)O3)[C@@H](C)/C=C/C=C3\CO[C@@H]4[C@H](O)C(C)=C[C@@H](C(=O)O1)[C@]34O)O2 | – | 18.1 µM (active)
46 | CC(C)C(=O)Cl | -6.05% | –
47 | O=C(CCl)C(Cl)Cl | – | 9.78 µM (active)
48 | O=c1oc2ccccc2c(O)c1Cc1c(O)c2ccccc2oc1=O | – | 5.31 µM (active)
49 | Clc1ccc(Oc2ccccc2)cc1 | 0.721% | –
50 | c1ccc2cc3c(cc2c1)-c1cccc2cccc-3c12 | 2.6% | –
51 | CCCN(CCC)c1c([N+](=O)[O-])cc(S(N)(=O)=O)cc1[N+](=O)[O-] | – | 23.1 µM (active)
52 | O=C1c2ccccc2C(=O)C1C(=O)C(c1ccccc1)c1ccc(Cl)cc1 (centres undefined) | – | 24.3 µM (active)
53 | O=C(O)C1C2CCC(O2)C1C(=O)O (centres undefined) | – | inactive
54 | O=[N+]([O-])c1ccc2ccc3cccc4ccc1c2c34 | – | 30.6 µM (active)
55 | CCS(=O)(=O)c1cccnc1S(=O)(=O)NC(=O)Nc1nc(OC)cc(OC)n1 | 0.715% | –
56 | Oc1ccc(C2(c3ccc(O)cc3)CCCCC2)cc1 | – | 57.9 µM (active)
57 | CCCCCCCCCCCCBr | – | 43.3 µM (active)
58 | CCCCCCCCCCCCCC[P+](CCCCCC)(CCCCCC)CCCCCC (tested in a mixture with another compound) | – | 24.3 µM (active)
59 | CCC[CH2][Sn]([CH2]CCC)([CH2]CCC)[O]C(=O)c1ccccc1 | – | 1.54 µM (active)
